Bioassay records (PubChem)
BJeLR viab HTS = compounds reducing viability of BJeLR cells. viability loss activity score, % (test concentration not listed). BJeLR fibroblasts viability, CellTiterGlo ATP luminescence, 48 h; HRASV12, hTERT and SV40 LT/ST transformed. 0.64% of 30,000 active; in the data active means viability loss activity score above about 50%; inconclusive means no clear call, values can overlap the other calls; inactive means below about 35%;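 further: higher score means fewer live cells and less ATP luminescence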
A1 inhib = blocks A1 activity; MEF A1-2A-BIM cells, caspase-Glo luminescence, 3 h; percent of clofoctol signal, DMSO as zero; caspase activation, % (concentration not given with the values); 0.51% of 21,000 active; AID 2241;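 active means most replicate scores above 10, or exactly half above 10 with mean activity above 10; inconclusive means mean activity below 10 while half the replicates exceed 10; inactive means most replicate scores below 10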;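 further: effector caspase 3 and 7 activity cleaving a DEVD luciferin substrate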
Each line names hits and unclear results; the compound was inactive in the other large screens; ! = a repeat was not active. The list is not random: actives were taken first. Their share in the collection is about 0.86%.

Cc1cc(NC(=O)C(C)n2sc3ccccc3c2=O)ccc1Br (stereo not given)	none
CC1CCCC[C@H]2C(=O)C=C[C@H](O)[C@@H]2CC(=O)O1 (stereo not given in full)	BJeLR viab HTS 61.9
COc1cccc2c1C(=O)c1c(O)c3c(c(O)c1C2=O)C[C@@](O)(C(C)=O)C[C@@H]3O[C@H]1C[C@H](N)[C@H](O)[C@H](C)O1	BJeLR viab HTS 111.4, A1 inhib 15.3
CC(C)C[C@](CC(=O)OCc1ccc(O[C@@H]2O[C@H](CO)[C@@H](O)[C@H](O)[C@H]2O)cc1)(O[C@@H]1O[C@H](CO)[C@@H](O)[C@H](O)[C@H]1O)C(=O)OCc1ccc(O[C@@H]2O[C@H](CO)[C@@H](O)[C@H](O)[C@H]2O)cc1	none
CSc1c(-c2ccc(Cl)cc2)[nH]c2ccccc12	A1 inhib 14
CC(C)c1c(O)ccc2c1CCC1C(C)(C)CCC[C@]21C (stereo not given in full)	A1 inhib 43
Cc1ccc2nc(-c3ccncc3)cc(-c3ccccc3)c2c1	A1 inhib inconclusive
CC1(C)CC[C@@]2(C(=O)O[C@@H]3O[C@H](CO)[C@@H](O)[C@H](O)[C@H]3O)C(C1)C1=CCC3[C@@]4(C)CC[C@@H](O[C@@H]5O[C@H](CO)[C@@H](O)[C@H](O)[C@H]5O[C@@H]5O[C@H](CO)[C@@H](O)[C@H](O)[C@H]5O)C(C)(C)C4CC[C@@]3(C)[C@]1(C)C[C@H]2O (stereo not given in full)	none
Cn1cnc(S(=O)(=O)NCC2CCN(C(=O)OC(C)(C)C)CC2)c1	none (no result: A1 inhib)
O=c1c2cnn(-c3ccccc3)c2ncn1/N=C/c1ccc(Cl)cc1	none
CCOC(=O)c1ccc(Nc2cc(C)nc(C)c2C(=O)OCC)cc1	none (no result: A1 inhib)
O=C1C(c2c(O)[nH]c3ccccc23)=Nc2ccccc21	none
C[C@H]1CN([C@@H](C)CO)C(=O)c2cccc(NC(=O)C3CCOCC3)c2O[C@@H]1CN(C)S(=O)(=O)c1ccc(F)cc1	none (no result: A1 inhib)
O=C1C=CC(=O)N1c1ccccc1	BJeLR viab HTS 127
O=C(Cn1ncc2c3ccccc3n(Cc3ccccc3)c2c1=O)NC1CC1	none
CCCCCCN(CCCCCC)C(=O)Cc1c(-c2ccc(F)cc2)[nH]c2ccccc12	none
Cc1cc(C)cc(NC(=O)Cn2c(=O)c3cccn3c3ccccc32)c1	A1 inhib 55.7
CC(C)(C)C(=O)Nc1ccc2c(c1)C(=O)C(=O)c1ccccc1-2	BJeLR viab HTS 132
C[C@H](CO)N1C[C@H](C)[C@H](CN(C)S(C)(=O)=O)Oc2ccc(NS(=O)(=O)c3ccc(Cl)cc3)cc2C1=O	none
COc1ccc(CN(C)C[C@H]2Oc3ccc(NS(=O)(=O)c4ccc(F)cc4)cc3C(=O)N([C@H](C)CO)C[C@@H]2C)cc1	none
Cc1cc(-c2c(C(=O)Sc3ccccc3)c(C)nn2-c2ccccc2)no1	none
c1ccc2c(c1)NC(c1ccc3c(c1)OCO3)S2 (stereo not given)	BJeLR viab HTS 72
Oc1cc(C2CCCCC2)cc(C2CCCCC2)c1	A1 inhib 46
COc1cc(-c2coc3cc(OCc4ccccc4)c(OC)c(O)c3c2=O)cc(OCc2ccccc2)c1OC	none
COc1ccc(-c2cc(C(=O)NCCc3ccccc3)c3ccccc3n2)cc1	none
N#Cc1c(C(F)(F)F)cc(-c2cccs2)nc1S/C=C/C(=O)c1ccccc1	BJeLR viab HTS 56.7
O=C(Sc1ccccn1)N1c2ccccc2Sc2ccccc21	none
CNC[C@H]1Oc2ccc(NS(=O)(=O)c3ccccc3)cc2C(=O)N([C@H](C)CO)C[C@@H]1C	none
C[C@H]1CN([C@@H](C)CO)C(=O)c2cc(NC(=O)Cc3ccccc3)ccc2O[C@@H]1CN(C)C(=O)Nc1cccc2ccccc12	none
COc1ccc(/C=c2/[nH]/c(=C\C(=O)c3ccccc3)c(=O)[nH]c2=O)cc1OC	none
C=C1C(=O)O[C@H]2[C@H]1C[C@H](OC(=O)/C(C)=C\C)/C(C)=C\CC[C@@]1(C)O[C@@H]21	none
COc1ccc(N(C)C(=O)c2cn(CC(C)C)c(=O)c3cc(OC)c(OC)cc23)cc1	none (no result: A1 inhib)
O=C(CSc1nc2ccccc2o1)OCc1ccccc1	none
C[C@@H]1CN([C@@H](C)CO)C(=O)c2cc(NC(=O)Cc3ccccc3)ccc2O[C@@H]1CN(C)S(C)(=O)=O	none
COc1cccc2c1C(c1ccc3c(c1O)C(=O)CC(C)C3O)OC2=O (stereo not given)	none
Cc1cc(C)cc(NC(=O)c2ccc3c(c2)NC(=O)c2ccccc2S3)c1	none
N#Cc1ccccc1NS(=O)(=O)c1ccccc1	none
Cc1c(C(=O)NC2CCCCC2)c(C)n2cnn(CC(=O)NCCCN3CC(C)CC(C)C3)c(=O)c12 (stereo not given)	none
CC1=CCC[C@@H]2[C@](CCc3ccoc3)(C(=O)O)[C@H](C)CC[C@@]12C	none
Cc1nc(Oc2ccc(NC(=O)c3ccccc3)cc2)c2c3c(sc2n1)CCC3	A1 inhib 29
O=C1CC2(CCCC2)CC(=O)N1CCNCC1COc2ccccc2O1 (stereo not given)	none
C=C(C)C(=O)O[C@H]1C[C@@]2(C)OC(=CC2=O)/C(COC(C)=O)=C\[C@H]2OC(=O)C(=C)C12 (stereo not given in full)	BJeLR viab HTS 61
CC1CC(=O)c2c(ccc3c2C(=O)c2c(O[C@@H]4O[C@@H](C)[C@H](O)[C@@H](O)[C@H]4O)cccc2C3=O)C1 (stereo not given in full)	none
CCc1ccccc1NC(=O)CCN1C(=O)c2ccccc2C1=O	none
C=C1C(=O)O[C@@H]2C3O[C@]3(C)CC/C=C(/C)CC[C@@H]12 (stereo not given in full)	none
OC(CN1CCNCC1)Cn1c2ccc(Br)cc2c2cc(Br)ccc21 (stereo not given)	A1 inhib 16!
Cc1ccc(NC(=O)c2oc3ccc(S(=O)(=O)N4CCCC4)cc3c2C)cc1C	none
COc1ccc(CN(C)C[C@@H]2Oc3c(NC(=O)c4nc5ccccc5s4)cccc3C(=O)N([C@H](C)CO)C[C@H]2C)cc1	none (no result: A1 inhib)
C[C@@H]1CN([C@H](C)CO)C(=O)c2cc(NC(=O)Cn3cnnn3)ccc2O[C@H]1CN(C)C(=O)NC1CCCCC1	none
Cc1cc(NC(=O)c2ccc3c(c2)NC(=O)c2ccccc2S3)ccc1Br	A1 inhib 15
